Measured values taken from the supplement of paper PMC10849652.
About 8,800 targets were measured; listed, in parts, are those with a hit and a random draw of the rest. About 0.5% of all pairs of compound and target were hits. Unmarked numbers belong to inactive results.

What was measured:
Experiment in all cases: log2 fold change, soluble protein after heating vs DMSO (PISA); higher = thermal stabilisation; K562 lysate, 10 uM; active = over 0.2 and 3.5 SD of the protein, either way, in both replicates (recomputed)
alvocidib = compound: CN1CC[C@H](c2c(O)cc(O)c3c(=O)cc(-c4ccccc4Cl)oc23)[C@H](O)C1 [alvocidib]
Procedure, shortened: (§1)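 A 30 min treatment with 10 μM compound was applied to crude K562 extract at 1 mg/mL protein in PBS pH 7.4 with 1 mM MgCl2. Heating for 3 min spanned 48°C-58°C, after which aliquots were pooled, adjusted to 0.5% NP-40 at 4°C and spun at 21,000xg for 90 min. TMTpro 16plex LC-MS/MS of the supernatant, with channel sums equalised, gave values recorded as log-two fold change in thermal stability against solvent controls, from duplicates.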

Tubastatin A = compound: CN1CCc2c(c3ccccc3n2Cc2ccc(C(=O)NO)cc2)C1 [Tubastatin A]
Procedure, shortened: as §1

[1] = compound: CNC(=O)C1=CC=CC=C1NC2=NC(=NC=C2Cl)NC3=C(C=C(C=C3)N4CCOCC4)OC
Procedure, shortened: as §1

defactinib = compound: CNC(=O)c1ccc(Nc2ncc(C(F)(F)F)c(NCc3nccnc3N(C)S(C)(=O)=O)n2)cc1 [defactinib]
Procedure, shortened: as §1

[2] = compound: CNc1nc(-c2ccc3c(N)n[nH]c3c2)cc(N2C[C@@H](C(=O)NC3CCCCC3)CC[C@H]2C)n1
Procedure, shortened: as §1

encorafenib = compound: COC(=O)N[C@@H](C)CNc1nccc(-c2cn(C(C)C)nc2-c2cc(Cl)cc(NS(C)(=O)=O)c2F)n1 [encorafenib]
Procedure, shortened: as §1

[3] = compound: COC(=O)[C@H](CCSC)NC(=O)C1=C(C=C(C=C1)NC[C@H](CS)N)C2=CC=CC=C2
Procedure, shortened: as §1

alisertib = compound: COc1cc(Nc2ncc3c(n2)-c2ccc(Cl)cc2C(c2c(F)cccc2OC)=NC3)ccc1C(=O)O [alisertib]
Procedure, shortened: as §1

[4] = compound: COc1cc2nc(-c3cc(F)ccc3O)nc(N[C@@H]3CNC[C@H]3C(C)(C)O)c2cc1OC
Procedure, shortened: as §1

gefitinib = compound: COc1cc2ncnc(Nc3ccc(F)c(Cl)c3)c2cc1OCCCN1CCOCC1 [gefitinib]
Procedure, shortened: as §1

UniProt Q9NPA8, sequence (Q9NPA8 whole entry, looked up): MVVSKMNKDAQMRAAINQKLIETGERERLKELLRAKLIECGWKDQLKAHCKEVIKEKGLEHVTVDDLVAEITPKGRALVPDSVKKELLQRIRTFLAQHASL
UniProt Q9BQI3, sequence (Q9BQI3 whole entry, looked up): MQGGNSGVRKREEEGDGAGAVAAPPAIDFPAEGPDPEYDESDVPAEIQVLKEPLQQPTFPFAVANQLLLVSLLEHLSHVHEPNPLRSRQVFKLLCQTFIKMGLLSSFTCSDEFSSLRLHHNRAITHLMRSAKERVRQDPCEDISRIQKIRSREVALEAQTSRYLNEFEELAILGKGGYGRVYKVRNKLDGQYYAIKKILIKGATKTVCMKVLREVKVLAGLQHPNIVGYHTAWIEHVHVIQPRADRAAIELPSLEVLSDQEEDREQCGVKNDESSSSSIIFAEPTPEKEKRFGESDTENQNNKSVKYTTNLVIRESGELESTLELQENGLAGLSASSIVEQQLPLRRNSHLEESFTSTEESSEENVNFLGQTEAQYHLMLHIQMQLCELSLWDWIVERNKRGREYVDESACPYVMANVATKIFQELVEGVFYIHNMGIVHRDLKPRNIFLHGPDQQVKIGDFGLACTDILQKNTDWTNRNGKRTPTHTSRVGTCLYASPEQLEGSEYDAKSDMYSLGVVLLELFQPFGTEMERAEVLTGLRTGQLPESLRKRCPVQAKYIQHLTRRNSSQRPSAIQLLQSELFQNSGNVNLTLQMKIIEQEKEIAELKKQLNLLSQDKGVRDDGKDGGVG
UniProt P37268, sequence (P37268 whole entry, looked up): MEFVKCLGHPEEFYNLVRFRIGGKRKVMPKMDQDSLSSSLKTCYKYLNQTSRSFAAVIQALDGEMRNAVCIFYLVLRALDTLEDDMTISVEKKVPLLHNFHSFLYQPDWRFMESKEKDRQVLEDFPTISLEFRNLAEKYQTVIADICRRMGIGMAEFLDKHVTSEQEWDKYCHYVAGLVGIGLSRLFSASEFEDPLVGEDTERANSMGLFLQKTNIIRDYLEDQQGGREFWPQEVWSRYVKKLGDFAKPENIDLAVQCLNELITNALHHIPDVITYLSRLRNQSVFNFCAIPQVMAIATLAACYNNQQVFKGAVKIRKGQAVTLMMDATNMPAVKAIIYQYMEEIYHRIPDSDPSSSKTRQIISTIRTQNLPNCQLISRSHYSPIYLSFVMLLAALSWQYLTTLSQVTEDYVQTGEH
UniProt Q8IY81, sequence (Q8IY81 whole entry, looked up): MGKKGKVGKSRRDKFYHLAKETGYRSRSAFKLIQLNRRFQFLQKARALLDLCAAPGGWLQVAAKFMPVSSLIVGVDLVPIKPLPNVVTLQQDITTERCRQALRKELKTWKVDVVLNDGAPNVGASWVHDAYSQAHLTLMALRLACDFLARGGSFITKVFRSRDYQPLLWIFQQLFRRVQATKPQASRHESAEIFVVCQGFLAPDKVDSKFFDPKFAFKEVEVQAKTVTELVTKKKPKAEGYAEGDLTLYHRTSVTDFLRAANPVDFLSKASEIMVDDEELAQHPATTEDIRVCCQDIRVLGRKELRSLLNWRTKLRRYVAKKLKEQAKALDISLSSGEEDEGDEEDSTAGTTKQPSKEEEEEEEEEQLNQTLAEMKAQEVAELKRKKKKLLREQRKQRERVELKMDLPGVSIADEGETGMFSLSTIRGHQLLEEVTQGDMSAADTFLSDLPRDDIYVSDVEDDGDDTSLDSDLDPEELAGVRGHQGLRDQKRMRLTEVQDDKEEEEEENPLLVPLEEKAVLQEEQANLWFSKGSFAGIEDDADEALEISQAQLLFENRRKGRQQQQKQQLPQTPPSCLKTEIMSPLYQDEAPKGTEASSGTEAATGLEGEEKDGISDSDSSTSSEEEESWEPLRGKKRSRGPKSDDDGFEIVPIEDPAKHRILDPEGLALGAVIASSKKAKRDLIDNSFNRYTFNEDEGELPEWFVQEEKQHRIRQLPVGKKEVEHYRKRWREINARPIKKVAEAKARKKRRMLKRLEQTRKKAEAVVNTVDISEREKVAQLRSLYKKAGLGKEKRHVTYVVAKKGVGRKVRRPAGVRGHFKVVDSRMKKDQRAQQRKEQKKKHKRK
UniProt Q8TAG9, sequence (Q8TAG9 whole entry, looked up): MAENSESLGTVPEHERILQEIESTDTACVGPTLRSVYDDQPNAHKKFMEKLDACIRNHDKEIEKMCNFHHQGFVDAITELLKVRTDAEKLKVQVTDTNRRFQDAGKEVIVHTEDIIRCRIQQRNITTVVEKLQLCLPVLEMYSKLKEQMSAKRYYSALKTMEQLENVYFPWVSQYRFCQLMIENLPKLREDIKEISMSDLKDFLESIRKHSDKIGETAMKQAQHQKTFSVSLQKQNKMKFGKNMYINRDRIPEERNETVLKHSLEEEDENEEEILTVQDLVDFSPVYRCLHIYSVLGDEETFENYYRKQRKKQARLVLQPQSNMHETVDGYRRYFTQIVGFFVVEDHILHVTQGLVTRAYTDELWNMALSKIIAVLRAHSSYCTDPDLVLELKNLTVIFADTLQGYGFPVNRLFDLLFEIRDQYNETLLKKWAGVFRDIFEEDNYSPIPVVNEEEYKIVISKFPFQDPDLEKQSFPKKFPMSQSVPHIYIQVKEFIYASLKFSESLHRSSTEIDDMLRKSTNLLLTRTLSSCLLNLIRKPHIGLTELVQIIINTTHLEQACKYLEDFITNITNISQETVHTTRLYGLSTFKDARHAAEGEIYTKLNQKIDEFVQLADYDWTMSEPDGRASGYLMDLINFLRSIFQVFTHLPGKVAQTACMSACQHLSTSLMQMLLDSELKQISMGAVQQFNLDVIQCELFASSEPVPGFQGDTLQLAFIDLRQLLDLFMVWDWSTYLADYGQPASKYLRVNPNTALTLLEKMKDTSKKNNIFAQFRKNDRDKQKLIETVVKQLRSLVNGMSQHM
UniProt P51114, sequence (P51114 whole entry, looked up): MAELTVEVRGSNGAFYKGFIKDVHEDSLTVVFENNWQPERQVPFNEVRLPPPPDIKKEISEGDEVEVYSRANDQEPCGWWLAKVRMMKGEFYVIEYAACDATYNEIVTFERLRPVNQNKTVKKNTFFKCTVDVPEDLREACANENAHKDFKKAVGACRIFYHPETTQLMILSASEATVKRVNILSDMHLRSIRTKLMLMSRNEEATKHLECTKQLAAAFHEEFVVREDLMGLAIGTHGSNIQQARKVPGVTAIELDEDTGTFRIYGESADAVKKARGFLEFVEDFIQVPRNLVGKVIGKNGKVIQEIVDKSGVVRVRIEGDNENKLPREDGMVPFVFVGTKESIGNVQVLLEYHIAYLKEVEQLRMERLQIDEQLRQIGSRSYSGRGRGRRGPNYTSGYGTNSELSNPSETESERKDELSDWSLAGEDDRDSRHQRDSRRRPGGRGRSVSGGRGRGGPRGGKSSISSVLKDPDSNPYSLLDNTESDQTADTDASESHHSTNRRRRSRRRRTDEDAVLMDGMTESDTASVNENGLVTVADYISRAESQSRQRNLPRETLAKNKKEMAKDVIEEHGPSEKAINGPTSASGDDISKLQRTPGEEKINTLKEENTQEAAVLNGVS
UniProt O00471, sequence (O00471 whole entry, looked up): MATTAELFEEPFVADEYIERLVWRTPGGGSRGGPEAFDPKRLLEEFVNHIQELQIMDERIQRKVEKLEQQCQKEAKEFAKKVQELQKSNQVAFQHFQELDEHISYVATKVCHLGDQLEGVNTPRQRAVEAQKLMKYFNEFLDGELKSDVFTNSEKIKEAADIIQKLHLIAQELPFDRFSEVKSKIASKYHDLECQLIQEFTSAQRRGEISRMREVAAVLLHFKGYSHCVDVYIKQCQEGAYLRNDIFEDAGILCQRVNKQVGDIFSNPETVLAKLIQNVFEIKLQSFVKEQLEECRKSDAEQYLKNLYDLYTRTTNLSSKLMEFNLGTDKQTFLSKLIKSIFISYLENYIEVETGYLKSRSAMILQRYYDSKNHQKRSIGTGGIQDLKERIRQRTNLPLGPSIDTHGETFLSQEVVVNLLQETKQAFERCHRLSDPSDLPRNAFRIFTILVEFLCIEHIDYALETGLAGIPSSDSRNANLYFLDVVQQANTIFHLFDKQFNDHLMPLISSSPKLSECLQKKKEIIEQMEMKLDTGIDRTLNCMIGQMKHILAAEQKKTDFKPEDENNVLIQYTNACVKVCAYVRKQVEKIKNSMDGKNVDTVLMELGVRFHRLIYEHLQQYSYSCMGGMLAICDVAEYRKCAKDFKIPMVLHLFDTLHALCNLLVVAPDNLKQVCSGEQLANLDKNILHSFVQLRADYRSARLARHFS
UniProt Q96G46, sequence (Q96G46 whole entry, looked up): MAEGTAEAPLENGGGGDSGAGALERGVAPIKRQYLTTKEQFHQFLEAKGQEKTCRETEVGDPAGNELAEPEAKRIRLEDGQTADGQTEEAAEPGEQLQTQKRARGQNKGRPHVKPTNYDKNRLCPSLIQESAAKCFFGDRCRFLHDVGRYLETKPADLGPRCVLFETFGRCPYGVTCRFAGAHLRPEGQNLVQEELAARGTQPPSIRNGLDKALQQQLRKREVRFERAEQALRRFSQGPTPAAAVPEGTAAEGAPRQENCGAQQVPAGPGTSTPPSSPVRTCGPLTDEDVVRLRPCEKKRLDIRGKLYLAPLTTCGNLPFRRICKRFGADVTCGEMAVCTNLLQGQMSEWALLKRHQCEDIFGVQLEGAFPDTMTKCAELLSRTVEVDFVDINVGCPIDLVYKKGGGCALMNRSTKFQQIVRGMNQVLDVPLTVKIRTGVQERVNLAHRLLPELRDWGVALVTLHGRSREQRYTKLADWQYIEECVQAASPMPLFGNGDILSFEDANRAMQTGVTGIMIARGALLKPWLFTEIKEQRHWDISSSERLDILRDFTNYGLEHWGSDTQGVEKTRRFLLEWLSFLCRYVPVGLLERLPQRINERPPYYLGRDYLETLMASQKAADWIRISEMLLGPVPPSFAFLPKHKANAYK
UniProt Q9H8W3, sequence (Q9H8W3 whole entry, looked up): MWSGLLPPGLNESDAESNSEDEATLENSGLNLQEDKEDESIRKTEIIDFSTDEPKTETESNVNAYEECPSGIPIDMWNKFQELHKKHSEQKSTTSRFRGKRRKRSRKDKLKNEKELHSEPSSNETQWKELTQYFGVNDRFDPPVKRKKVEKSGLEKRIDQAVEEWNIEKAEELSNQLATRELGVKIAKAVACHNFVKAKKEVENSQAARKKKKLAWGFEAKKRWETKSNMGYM

| Target | log2 fold change (alvocidib) | log2 fold change (Tubastatin A) | log2 fold change [1] | log2 fold change (defactinib) | log2 fold change [2] | log2 fold change (encorafenib) | log2 fold change [3] | log2 fold change (alisertib) | log2 fold change [4] | log2 fold change (gefitinib) |
| --- | --- | --- | --- | --- | --- | --- | --- | --- | --- | --- |
| EIF2AK1 (UniProt Q9BQI3) | 0.044 | -0.044 | 0.068 | -0.021 | -0.028 | -0.004 | 0.041 | -0.004 | 0.122 | 0.101 |
| GFPT1 (UniProt Q06210) | 0.022 | -0.075 | 0.011 | 0.01 | 0.012 | -0.012 | 0.134 | 0.005 | 0.007 | -0.013 |
| GEMIN4 (UniProt P57678) | 0.017 | -0.196 | 0.078 | -0.014 | -0.072 | 0.022 | 0.013 | -0.006 | -0.005 | 0.016 |
| ESYT2 (UniProt H7BXI1) | 0.02 | 0.038 | -0.02 | 0.001 | -0.072 | 0.053 | -0.1 | -0.003 | 0.029 | -0.006 |
| FUBP3 (UniProt Q96I24) | 0.008 | -0.101 | -0.033 | 0.005 | -0.05 | 0.065 | -0.146 | 0.048 | 0.001 | -0.033 |
| ESRRA (UniProt P11474) | 0.167 | -0.169 | 0.033 | -0.086 | -0.04 | 0.048 | -0.072 | -0.045 | -0.029 | 0.07 |
| EVI5L isoform 2 (UniProt Q96CN4) | -0.293 | – | – | – | – | – | – | – | – | – |
| DSN1 (UniProt Q9H410) | -0.046 | -0.087 | 0.076 | 0.059 | 0.04 | 0.006 | 0.107 | -0.005 | 0.004 | 0 |
| GDPD1 (UniProt Q8N9F7) | 0 | -0.023 | 0.006 | -0.03 | 0.046 | 0.059 | -0.272 (active) | -0.018 | -0.027 | -0.035 |
| EXOC5 (UniProt O00471) | 0.004 | -0.064 | -0.011 | 0.007 | -0.07 | 0.029 | -0.102 | 0.029 | -0.025 | 0.002 |
| EXOC1 (UniProt Q9NV70) | 0.01 | -0.139 | 0.006 | 0.022 | -0.086 | 0.014 | 0.012 | 0.007 | -0.015 | 0.015 |
| GART (UniProt P22102) | 0.021 | -0.073 | 0.002 | -0.024 | 0.021 | -0.027 | 0.08 | 0.008 | -0.004 | -0.017 |
| GEMIN2 (UniProt O14893) | 0.034 | -0.053 | 0.001 | -0.006 | 0.013 | 0.095 | -0.009 | -0.017 | 0.009 | -0.1 |
| GABPB1 (UniProt Q06547) | 0.181 | -0.001 | -0.028 | 0.005 | 0 | 0.036 | 0.097 | -0.016 | -0.043 | 0.024 |
| EDC4 (UniProt Q6P2E9) | -0.012 | -0.14 | 0.015 | -0.008 | -0.034 | 0.009 | -0.116 | 0.021 | 0.021 | -0.017 |
| GAPVD1 isoform 6 (UniProt Q14C86) | 0.01 | -0.112 | 0.015 | 0.018 | -0.04 | 0.014 | 0.097 | 0.005 | -0.017 | -0.012 |

| Target | log2 fold change (alvocidib) | log2 fold change (Tubastatin A) | log2 fold change [1] | log2 fold change (defactinib) | log2 fold change [2] | log2 fold change (encorafenib) | log2 fold change [3] | log2 fold change (alisertib) | log2 fold change [4] | log2 fold change (gefitinib) |
| --- | --- | --- | --- | --- | --- | --- | --- | --- | --- | --- |
| FDFT1 (UniProt P37268) | 0.002 | -0.037 | -0.033 | -0.048 | -0.018 | 0.047 | -0.155 | 0.068 | 0.018 | 0.016 |
| EAPP (UniProt Q56P03) | 0.048 | -0.025 | 0.078 | -0.017 | 0.107 | -0.014 | -0.053 | -0.042 | 0.017 | -0.03 |
| FAM204A (UniProt Q9H8W3) | -0.139 | -0.036 | 0.018 | 0.146 | – | – | – | – | – | – |
| DUS3L (UniProt Q96G46) | 0.076 | -0.065 | -0.012 | -0.023 | 0.001 | 0.091 | -0.024 | -0.02 | 0.036 | -0.005 |
| EXOC6 (UniProt Q8TAG9) | -0.014 | -0.092 | 0.013 | 0.008 | -0.017 | 0.015 | 0.039 | 0.007 | 0.016 | 0.003 |
| FADS3 (UniProt Q9Y5Q0) | -0.051 | 0.1 | -0.047 | 0.198 | -0.08 | 0.097 | 0.096 | 0 | 0 | 0.063 |
| DYRK1A (UniProt Q13627) | 0.106 | -0.088 | 0.113 | 0.016 | -0.034 | 0.024 | 0.002 | -0.008 | 0.017 | 0.007 |
| EWSR1 isoform 5 (UniProt Q01844) | -0.002 | 0.101 | -0.017 | -0.011 | 0.021 | -0.022 | -0.036 | 0.049 | -0.005 | -0.003 |
| EGLN1 (UniProt Q9GZT9) | -0.017 | -0.088 | 0.025 | 0.033 | -0.026 | 0 | 0.091 | 0.009 | 0.022 | -0.003 |
| FTSJ3 (UniProt Q8IY81) | 0.031 | -0.073 | -0.018 | 0.026 | 0.007 | -0.028 | 0.031 | 0.005 | -0.036 | 0.004 |
| ENY2 (UniProt Q9NPA8) | 0.351 (active) | -0.024 | 0.016 | 0.096 | -0.084 | 0.004 | -0.003 | 0.024 | -0.019 | -0.016 |
| FASTKD2 (UniProt Q9NYY8) | 0.014 | -0.065 | 0.016 | 0.056 | 0.036 | -0.016 | -0.004 | 0.021 | -0.033 | 0.021 |
| ECH1 (UniProt Q13011) | 0.017 | 0.309 (active) | -0.028 | 0.004 | -0.004 | -0.033 | -0.024 | -0.01 | 0.047 | -0.001 |
| FXR1 (UniProt P51114) | -0.028 | -0.176 | 0.02 | -0.043 | -0.039 | 0.057 | 0.035 | -0.012 | 0.012 | -0.022 |
| FANCD2 isoform 1 (UniProt Q9BXW9) | 0 | -0.082 | -0.001 | -0.044 | 0.147 | -0.059 | 0.096 | 0.001 | 0.023 | 0.009 |
